Test results as given in PubChem BioAssay (Tox21).
“And” between values parts separate entries of the source, which are not always exact repeats. Equal values may be shown once. Inconclusive results are not listed. Where a call stands in place of a potency, no number is given. Some structures have more than one record in an assay (separate samples or runs), and their calls can disagree. The source made the active and inactive calls. Calls come from the whole dose curve; as a rule, active = well fitted curve in the direction sought with a large enough effect in the repeat runs; inconclusive = weak or mixed curves; inactive = no such curve, though single readings can be large; an effect the other way counts as inactive or inconclusive.

Experiments:
[1] = qHTS RealTime-Glo MT Cell Viability Assay in HepG2 cells - 40 hour (AID 1224870); note: nearly all actives have a fitted effect of over 50% in size
Summary of the method: (§1)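 HepG2 cells mixed with RealTime-Glo MT reagents (NanoLuc plus cell-permeant prosubstrate) were seeded at 600 cells/well, incubated 5 h at 37 C/5% CO2, then pinned with compounds in DMSO; nonlytic luminescence tracked viability during 40 h treatment.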

[2] = A CellTox Green Cytotoxicity Assay to monitor cytotoxicity in HEK293 cells - 40 hour (AID 1224871); note: nearly all actives have a fitted effect of over 45% in size; note: potency is the fitted concentration of half-maximal effect
Summary of the method: (§2)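 Nonlytic real-time cytotoxicity: HEK293 + CellTox Green reagent plated, 5 h preincubation, pintool compound addition (23 nL in DMSO), 37 C for 40 h, fluorescence measured at successive time points.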

[3] = qHTS RealTime-Glo MT Cell Viability Assay in HEK293 cells - 16 hour (AID 1224872); note: top concentration of the series differs between compounds; nearly all actives have a fitted effect of over 50% in size
Summary of the method: (§3)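 Reads taken at 0, 8, 16, 24, 32 and 40 h from the same wells. HEK293 cells (600/well) carried RealTime-Glo reagents from seeding, with compound added after a 5 h settle at 37 C.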

[4] = qHTS RealTime-Glo MT Cell Viability Assay in HepG2 cells - 8 hour (AID 1224873); note: nearly all actives have a fitted effect of over 55% in size
Summary of the method: as §1

[5] = qHTS RealTime-Glo MT Cell Viability Assay in HEK293 cells - 40 hour (AID 1224874); details: RealTime-Glo luminescence; max response: stronger effect = lower value; note: nearly all actives have a fitted effect of over 50% in size
Summary of the method: (§4)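 Cells were seeded together with NanoLuc luciferase and a prosubstrate that viable cells reduce to a luciferase substrate. After a 5 h incubation at 37 C/5% CO2, compounds were added and luminescence was measured repeatedly during 40 h of treatment.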

[6] = A CellTox Green Cytotoxicity Assay to monitor cytotoxicity in HEK293 cells - 24 hour (AID 1224875); note: series mostly up to about 77 µM; nearly all actives have a fitted effect of over 45% in size
Summary of the method: as §2

[7] = A CellTox Green Cytotoxicity Assay to monitor cytotoxicity in HepG2 cells - 16 hour (AID 1224876); note: nearly all actives have a fitted effect of over 45% in size; note: potency is the fitted concentration of half-maximal effect
Summary of the method: (§5)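 Read-out is fluorescence of a cyanine dye excluded from live cells that stains DNA of dead HepG2 cells, with signal proportional to cytotoxicity. Plates were read at 0, 8, 16, 24, 32 and 40 h after compound addition.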

[8] = qHTS RealTime-Glo MT Cell Viability Assay in HepG2 cells - 32 hour (AID 1224877); note: nearly all actives have a fitted effect of over 55% in size
Summary of the method: (§6)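 HepG2 suspension premixed with RealTime-Glo reagents is plated at 600 cells per well and left 5 h at 37 C/5% CO2. Compounds in DMSO then go in, and bioluminescence reflecting viable cell number is recorded over 40 h.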

[9] = A CellTox Green Cytotoxicity Assay to monitor cytotoxicity in HepG2 cells - 24 hour (AID 1224878); note: nearly all actives have a fitted effect of over 45% in size; note: potency is the fitted concentration of half-maximal effect
Summary of the method: as §5

[10] = A CellTox Green Cytotoxicity Assay to monitor cytotoxicity in HepG2 cells - 40 hour (AID 1224879); note: nearly all actives have a fitted effect of over 40% in size; note: potency is the fitted concentration of half-maximal effect
Summary of the method: as §5

[11] = qHTS RealTime-Glo MT Cell Viability Assay in HEK293 cells - 0 hour (AID 1224880)
Summary of the method: as §4

[12] = A CellTox Green Cytotoxicity Assay to monitor cytotoxicity in HepG2 cells - 0 hour (AID 1224882); note: nearly all actives have a fitted effect of over 35% in size; note: potency is the fitted concentration of half-maximal effect
Summary of the method: as §5

[13] = A CellTox Green Cytotoxicity Assay to monitor cytotoxicity in HepG2 cells - 32 hour (AID 1224883); note: nearly all actives have a fitted effect of over 50% in size; note: potency is the fitted concentration of half-maximal effect
Summary of the method: as §5

[14] = A CellTox Green Cytotoxicity Assay to monitor cytotoxicity in HEK293 cells - 8 hour (AID 1224884); note: nearly all actives have a fitted effect of over 35% in size; note: potency is the fitted concentration of half-maximal effect
Summary of the method: as §2

[15] = qHTS RealTime-Glo MT Cell Viability Assay in HepG2 cells - 16 hour (AID 1224885); note: nearly all actives have a fitted effect of over 50% in size
Summary of the method: as §6

[16] = qHTS RealTime-Glo MT Cell Viability Assay in HEK293 cells - 24 hour (AID 1224886)
Summary of the method: as §3

[17] = qHTS RealTime-Glo MT Cell Viability Assay in HEK293 cells - 8 hour (AID 1224887); note: nearly all actives have a fitted effect of over 50% in size; note: potency is the fitted concentration of half-maximal effect
Summary of the method: as §4

[18] = A CellTox Green Cytotoxicity Assay to monitor cytotoxicity in HEK293 cells - 16 hour (AID 1224888); note: nearly all actives have a fitted effect of over 35% in size
Summary of the method: as §2

[19] = A CellTox Green Cytotoxicity Assay to monitor cytotoxicity in HEK293 cells - 32 hour (AID 1224881); note: nearly all actives have a fitted effect of over 40% in size
Summary of the method: as §2

[20] = qHTS RealTime-Glo MT Cell Viability Assay in HepG2 cells - 0 hour (AID 1224889); note: nearly all actives have a fitted effect of over 50% in size
Summary of the method: as §6

Compound	Potency [1]	Potency [2]	Potency [3]	Potency [4]	max response [5]	Potency [6]	Potency [7]	Potency [8]	Potency [9]	Potency [10]	Potency [11]	Potency [12]	Potency [13]	Potency [14]	Potency [15]	Potency [16]	Potency [17]	Potency [18]	Potency [19]	Potency [20]
Cc1cc(=O)[nH]c(C(C)C)n1	inactive	inactive	inactive	inactive	1.9% (inactive) and -0.481% (inactive)	inactive	inactive	inactive	inactive	inactive	inactive	inactive	inactive	inactive	inactive	inactive	inactive	inactive	–	–
OC[C@@H](O)[C@H](O)[C@H](O)[C@@H](O)CO	inactive	inactive	inactive	inactive	7.24% (inactive) and 7.63% (inactive)	inactive	inactive	inactive	inactive	inactive	inactive	inactive	inactive	inactive	inactive	inactive	inactive	inactive	inactive	inactive
C=C(C)C(=O)OCC(CC)(COC(=O)C(=C)C)COC(=O)C(=C)C	inactive	inactive and 42.9 µM (active)	inactive	inactive	2.46% (inactive) and 6.81% (inactive)	–	inactive and 42.9 µM (active)	inactive	inactive and 38.2 µM (active)	inactive and 42.9 µM (active)	inactive	inactive and 42.9 µM (active)	inactive and 42.9 µM (active)	inactive and 24.1 µM (active)	inactive	inactive	inactive	–	–	inactive
CCOC(=O)/C=C\C(=O)OCC	inactive	inactive	inactive	inactive	0.421% (inactive) and 21.2% (inactive)	inactive	–	inactive	inactive	–	inactive	–	inactive	inactive	inactive	inactive	inactive	inactive	inactive	inactive
CCCCC(CC)C(=O)OCCOCCOCCOC(=O)C(CC)CCCC (configuration not stated)	inactive	inactive	–	inactive	-28.2% (inactive)	inactive	inactive	inactive	inactive	inactive	inactive	–	inactive	inactive	inactive	–	inactive	inactive	inactive	–
O=Nc1ccc(O)cc1	inactive	inactive	inactive	inactive	2.25% (inactive)	inactive	–	inactive	inactive	inactive	inactive	inactive	inactive	inactive	inactive	inactive	24 µM (active) and inactive	inactive	inactive	inactive
